# Source: PubChem BioAssay (Tox21)
# A number with no mark means an inactive call. Inconclusive results are not listed. Entries that show only a call come without a potency. Activity calls are given as the source filed them. Unless noted, calls follow the shape of the dose curve; as a rule, active = well fitted curve in the direction sought with a large enough effect in the repeat runs; inconclusive = weak or mixed curves; inactive = no such curve, though single readings can be large; an effect the other way counts as inactive or inconclusive.
# Key:
# [1] = A CellTox Green Cytotoxicity Assay to monitor cytotoxicity in HepG2 cells - 8 hour (AID 1224890); also: nearly all actives have a fitted effect of over 45% in size
# Procedure, shortened: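 Measurements at 0, 8, 16, 24, 32 and 40 h of treatment captured CellTox Green fluorescence in HepG2 cells that had been co-plated with reagent and preincubated 5 h at 37 C/5% CO2.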
# [2] = qHTS assay to identify small molecule antagonists of the estrogen receptor alpha (ER-alpha) signaling pathway using the BG1 cell line in the presence of 0.1 nM 17-beta-estradiol - cell viability counter screen (AID 1259241); also: nearly all actives have a fitted effect of over 40% in size
# Procedure, shortened: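 Viability in VM7Luc4E2 cells after 22 hr compound exposure under 0.1 nM 17beta-estradiol stimulation, by CellTiter-Fluor.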
# [3] = qHTS assay to identify small molecule antagonists of the androgen receptor (AR) signaling pathway using the MDA cell line in the presence of 0.5 nM R1881 - cell viability counter screen (AID 1259242); also: nearly all actives have a fitted effect of over 45% in size
# Procedure, shortened: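 Concentration-response screen of compounds for toxicity in MDA-kb2 reporter cells: 16 hr at 37C with 0.5 nM R1881, endpoint live-cell protease fluorescence measured in the reporter wells.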
# [4] = target: Estrogen receptor (Homo sapiens) (UniProt P03372); assay: qHTS assay to identify small molecule antagonists of the estrogen receptor alpha (ER-alpha) signaling pathway using the BG1 cell line in the presence of 0.1 nM 17-beta-estradiol (AID 1259244); also: nearly all actives have a fitted effect of over 50% in size
# Chain of Estrogen receptor (Homo sapiens) (P03372 whole entry, looked up): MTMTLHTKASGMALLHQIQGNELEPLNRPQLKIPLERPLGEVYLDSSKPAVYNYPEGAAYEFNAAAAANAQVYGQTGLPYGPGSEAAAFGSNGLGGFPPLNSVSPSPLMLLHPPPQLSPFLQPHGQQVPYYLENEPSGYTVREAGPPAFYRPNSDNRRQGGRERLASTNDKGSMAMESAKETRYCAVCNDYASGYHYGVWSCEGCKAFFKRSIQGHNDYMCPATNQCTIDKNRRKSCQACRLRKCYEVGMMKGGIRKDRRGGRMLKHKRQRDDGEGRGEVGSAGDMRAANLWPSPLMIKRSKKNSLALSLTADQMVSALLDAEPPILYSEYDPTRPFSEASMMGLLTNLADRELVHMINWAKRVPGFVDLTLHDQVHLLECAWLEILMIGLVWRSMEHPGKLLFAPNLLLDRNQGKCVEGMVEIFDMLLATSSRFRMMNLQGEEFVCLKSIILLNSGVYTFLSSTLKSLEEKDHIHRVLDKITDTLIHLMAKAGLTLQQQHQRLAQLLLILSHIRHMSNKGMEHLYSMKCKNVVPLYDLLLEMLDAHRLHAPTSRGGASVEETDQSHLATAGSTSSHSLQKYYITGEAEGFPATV
# Procedure, shortened: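 Compounds were tested against 0.1 nM (final) 17beta-estradiol in VM7Luc4E2 cells, which express full-length ER-alpha and an ERE-luciferase reporter; luminescence was recorded following 22 h exposure.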
# [5] = qHTS assay to identify small molecule HDAC inhibitors (AID 1259364); also: potency is read from the fitted curve at half-maximal effect;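 also: wild-type HCT-116 cells with endogenous class I/II HDAC activity; nearly all actives have a fitted effect of over 45% in size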; as to activity change, negative = inhibition: top concentration of the series differs between compounds
# Procedure, shortened: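 Screening used wild-type human colon HCT-116 cells incubated overnight, dosed with compounds for 2 hours, and assayed with a homogeneous luminogenic HDAC I/II reagent for 30 minutes at room temperature.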
# [6] = qHTS assay to identify small molecule HDAC inhibitors - cell viability counter screen (AID 1259365); also: series mostly up to about 92 µM; nearly all actives have a fitted effect of over 50% in size
# Procedure, shortened: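 Cytotoxicity was gauged in wild-type HCT-116 cells after a brief 2hr treatment with DMSO-dissolved compounds at 37C and 5% CO2, using CellTiter-Glo luminescence developed for 30min at room temperature.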
# [7] = qHTS assay to identify small molecule agonists of the sonic hedgehog signaling (Shh) pathway - cell viability counter screen (AID 1259366); also: nearly all actives have a fitted effect of over 50% in size
# Procedure, shortened: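 Stable Gli1-Luc NIH/3T3 clone, 2,000 cells/well. Compound exposure 24hr at 37C. Read-out: CellTiter-Fluor fluorescence.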
# [8] = qHTS assay to identify small molecule antagonists of the sonic hedgehog signaling (Shh) pathway - cell viability counter screen (AID 1259367); also: nearly all actives have a fitted effect of over 55% in size
# Procedure, shortened: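 CellTiter-Fluor signal in conditioned medium-stimulated 3T3 Gli1-Luc cells, 23 hr compound exposure, 37C.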
# [9] = qHTS assay to identify small molecule agonists of the sonic hedgehog signaling (Shh) pathway (AID 1259368; calls by dose curve;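 also: NIH/3T3-derived 3T3Gli1-Luc cells carrying a stable Gli1-driven firefly luciferase reporter; series mostly up to about 92 µM; nearly all actives have a fitted effect of over 15% in size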)
# Procedure, shortened: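 Hedgehog pathway agonism scored by increased firefly luciferase luminescence in 3T3Gli1-Luc cells treated 24 hr at 37 C; detection used a 30 min room-temperature reagent incubation.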
# [10] = qHTS assay to identify small molecule antagonists of the sonic hedgehog signaling (Shh) pathway (AID 1259369; calls by dose curve; also: nearly all actives have a fitted effect of over 45% in size)
# Procedure, shortened: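 NIH/3T3 stable Gli1-Luc clone, 2,000 cells/well, 4hr settle; cpd + conditioned medium 24hr; Luc reagent 30min RT; luminescence.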
# [11] = qHTS assay to identify small molecule agonists of the androgen receptor (AR) signaling pathway in the presence of an antagonist - cell viability counter screen (AID 1259379);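 also: MDA-kb2 human breast cancer cells carrying an MMTV luciferase reporter; series mostly up to about 92 µM; nearly all actives have a fitted effect of over 25% in size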
# Procedure, shortened: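 MDA-kb2 viability measured by CellTiter-Fluor fluorescence in the same wells as the luciferase signal; nilutamide 3.0uM final; 15-point compound titration; 16 hr at 37C.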
# [12] = qHTS assay to identify small molecule antagonists of the estrogen receptor beta (ER-beta) signaling pathway - cell viability counter screen (AID 1259382);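 also: HEK293T cells carrying ER-beta-UAS-bla reporter stimulated with estradiol; series mostly up to about 92 µM; nearly all actives have a fitted effect of over 55% in size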
# Procedure, shortened: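 Readout: luminescence, CellTiter-Glo, same wells as bla assay. System: ER-beta-UAS-bla GripTite HEK293T, 2% charcoal-stripped FBS. Exposure: compounds plus 1nM 17-beta-estradiol, 16 hr, 37C.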
# [13] = qHTS assay to identify small molecule agonists or antagonists of the thyroid stimulating hormone receptor (TSHR) signaling pathway - wild type cell line counter screen (AID 1259384; calls by dose curve)
# Procedure, shortened: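 Counter screen in untransfected Hek293: compounds (15-point titration, triplicate) plus phosphodiesterase inhibitor Ro20-1724 added after 18 h plating; 30 min RT. Intracellular cAMP via competitive d2/cryptate immunoassay, 1 h incubation.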
# [14] = qHTS assay to identify small molecule phospholipidosis (PLD) inducers (AID 1259344; active = well fitted curve in the direction sought with a large enough effect; an effect the other way counts as inactive or inconclusive)
# Procedure, shortened: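 Accumulated phospholipid, stained red by LipidTOX during 24 h compound treatment of HepG2 cells at 37 C, is quantified from images as pit number and intensity, normalised per cell using Hoechst-stained nuclei.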
# [15] = target: Estrogen receptor beta (Homo sapiens) (UniProt Q92731); assay: qHTS assay to identify small molecule agonists of the estrogen receptor beta (ER-beta) signaling pathway (AID 1259377; active = well fitted activation curve with a large enough effect in the signal ratio in the repeat runs, not every such curve was filed as active; the % refers to the signal ratio)
# Chain of Estrogen receptor beta (Homo sapiens) (Q92731 whole entry, looked up): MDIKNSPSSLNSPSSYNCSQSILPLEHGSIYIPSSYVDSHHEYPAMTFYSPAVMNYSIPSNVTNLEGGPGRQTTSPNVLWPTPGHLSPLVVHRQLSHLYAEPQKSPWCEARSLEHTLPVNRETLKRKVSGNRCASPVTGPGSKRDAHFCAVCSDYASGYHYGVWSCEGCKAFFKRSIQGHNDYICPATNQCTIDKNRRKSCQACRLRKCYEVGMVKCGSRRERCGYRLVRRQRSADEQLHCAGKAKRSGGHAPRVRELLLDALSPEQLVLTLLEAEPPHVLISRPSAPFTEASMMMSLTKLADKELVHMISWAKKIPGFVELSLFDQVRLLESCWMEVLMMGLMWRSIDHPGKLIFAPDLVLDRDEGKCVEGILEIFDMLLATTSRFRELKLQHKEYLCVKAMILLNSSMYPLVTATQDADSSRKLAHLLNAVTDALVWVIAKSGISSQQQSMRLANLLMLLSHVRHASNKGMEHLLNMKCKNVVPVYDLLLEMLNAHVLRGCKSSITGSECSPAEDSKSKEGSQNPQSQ
# Procedure, shortened: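 Measured by fluorescence intensity from a B/G FRET beta-lactamase substrate (2 h, room temperature) in ER-beta-UAS-bla HEK293T cells treated with DMSO-dissolved compounds for 16 hr at 37C and 5% CO2.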
# [16] = target: Estrogen receptor beta (Homo sapiens) (UniProt Q92731); assay: qHTS assay to identify small molecule antagonists of the estrogen receptor beta (ER-beta) signaling pathway (AID 1259378; active = well fitted inhibition curve with a large enough effect in the signal ratio in the repeat runs, not every such curve was filed as active; the % refers to the signal ratio)
# Procedure, shortened: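 Antagonist mode: compounds added to beta-lactamase reporter HEK293T ER-beta-UAS cells stimulated with E2 (1nM final), 16 hr at 37C. LiveBLAzer B/G FRET substrate, 2 hours room temperature, fluorescence read-out.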
# [17] = qHTS assay to identify small molecule agonists of the estrogen receptor beta (ER-beta) signaling pathway - cell viability counter screen (AID 1259380); also: nearly all actives have a fitted effect of over 30% in size
# Procedure, shortened: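 Measured: luminescence from CellTiter-Glo after 30 min at room temperature, added to wells already read for the LiveBLAzer FRET reporter (2 hr substrate); ER-beta-UAS-bla HEK293T cells had 16 hr compound treatment at 37C, 5% CO2.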
# [18] = target: Estrogen receptor (Homo sapiens) (UniProt P03372); assay: qHTS assay to identify small molecule agonists of the estrogen receptor alpha (ER-alpha) signaling pathway in the presence of an antagonist (AID 1259383; calls by dose curve; also: nearly all actives have a fitted effect of over 15% in size; also: potency is read from the fitted curve at half-maximal effect; as to activation: top concentration of the series differs between compounds)
# Procedure, shortened: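 Quantitative HTS confirmation: compounds titrated at 15 concentrations onto estrogen-deprived VM7Luc4E2 cells carrying a four-ERE luciferase construct, with ICI-182,780 present at 10.0nM final. Signal is luminescence after 22hr exposure.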
smiles,measurement,setting,value
CCCCCCCCCCCCSC#N,Potency,[1],inactive
same,Potency,[2],inactive
same,Potency,[3],inactive
same,Potency,[4],inactive
same,Potency,[5],inactive
same,outcome,[6],inactive
same,Potency,[7],inactive
same,Potency,[8],inactive
same,Potency,[9],inactive
same,Potency,[10],inactive
same,Potency,[11],inactive
same,Potency,[12],inactive
same,outcome,[13],inactive
CC(=O)Nc1ccn(C2COC(COC(=O)c3ccccc3)O2)c(=O)n1 (stereo not given),Potency,[1],inactive
same,Potency,[2],inactive
same,Potency,[3],inactive
same,PLD induction,[14],1.43% [at 1.53 µM]
same,Potency,[5],inactive
same,outcome,[6],inactive
same,Potency,[7],inactive
same,Potency,[8],inactive
same,Potency,[9],inactive
same,Potency,[10],inactive
same,Potency,[15],inactive
same,Potency,[16],inactive
same,Potency,[11],inactive
same,Potency,[17],inactive
same,Potency,[12],inactive
same,outcome,[13],inactive
CC(C)=CCC/C(C)=C/C=N/O,Potency,[1],inactive
same,Potency,[2],inactive
same,Potency,[3],inactive
same,Potency,[4],inactive
same,Potency,[5],inactive
same,Potency,[7],inactive
same,Potency,[8],inactive
same,Potency,[9],inactive
same,Potency,[10],inactive
same,Potency,[15],inactive
same,Potency,[16],inactive
same,Potency,[11],inactive
same,Potency,[17],inactive
same,Potency,[18],inactive
same,outcome,[13],inactive
c1ccc(-c2ccc(-c3ccccc3)cc2)cc1,cytotoxicity increase,[1],-1.41% [at 15.8 µM]
same,"activity change, negative = cytotoxicity",[2],0.519% [at 19 µM]
same,"viability change, negative = cytotoxic",[3],1.4% [at 19 µM]
same,"activity change, negative = inhibition",[4],56.5% [at 19 µM]
same,Potency,[5],4450 nM (active)
same,"activity change, negative = cytotoxicity",[6],0.606% [at 19 µM]
same,"viability change, negative = cytotoxic",[7],0.865% [at 19 µM]
same,"viability change, negative = cytotoxic",[8],-1.08% [at 19 µM]
same,activity change,[9],"4.66% [at 18.9 µM, active compounds read high]"
same,"activity change, negative = inhibition",[10],32.6% [at 19 µM]
same,"activity change, negative = cytotoxicity",[11],-0.211% [at 19 µM]
same,"activity change, negative = cytotoxicity",[17],0.175% [at 19 µM]
same,"activity change, negative = cytotoxicity",[12],-1.89% [at 19 µM]
same,Potency,[18],629 nM (active)
CCn1nc(Cc2ccccc2)cc1C1CCN(C[C@H]2C[C@H](N(C)[C@@H](C(=O)O)C(C)C)C[C@@H]2c2cccc(F)c2)CC1,Potency,[1],inactive
same,Potency,[2],inactive
same,Potency,[3],inactive
same,Potency,[4],inactive
same,Potency,[5],inactive
same,outcome,[6],inactive
same,Potency,[9],inactive
same,Potency,[15],inactive
same,Potency,[11],inactive
same,Potency,[12],inactive
same,Potency,[18],inactive
same,outcome,[13],inactive
O=C1C=CCCC1,Potency,[1],inactive
same,Potency,[2],inactive
same,Potency,[3],inactive
same,Potency,[4],inactive
same,Potency,[5],inactive
same,Potency,[7],inactive
same,Potency,[8],inactive
same,Potency,[9],inactive
same,Potency,[10],inactive
same,Potency,[15],inactive
same,Potency,[16],inactive
same,Potency,[11],inactive
same,Potency,[17],inactive
same,Potency,[12],inactive
same,Potency,[18],inactive
same,outcome,[13],inactive
O=C(O)c1c2ccccc2cc2ccccc12,Potency,[1],inactive
same,Potency,[2],inactive
same,Potency,[3],inactive
same,Potency,[4],inactive
same,Potency,[5],inactive
same,outcome,[6],inactive
same,Potency,[7],inactive
same,Potency,[8],inactive
same,Potency,[9],inactive
same,Potency,[10],inactive
same,Potency,[15],inactive
same,Potency,[16],inactive
same,Potency,[17],inactive
same,Potency,[12],inactive
same,outcome,[13],inactive
O=C(Cl)c1cc(Cl)cc(Cl)c1,Potency,[1],inactive
same,Potency,[2],inactive
same,Potency,[3],inactive
same,Potency,[4],inactive
same,Potency,[5],inactive
same,outcome,[6],inactive
same,Potency,[7],inactive
same,Potency,[8],inactive
same,Potency,[9],inactive
same,Potency,[15],inactive
same,Potency,[16],inactive
same,Potency,[11],inactive
same,Potency,[17],inactive
same,Potency,[12],inactive
same,Potency,[18],inactive
same,outcome,[13],inactive
Clc1cc(Cl)c2c(c1)N=C1CCCCCN1C2,Potency,[1],inactive
same,Potency,[2],inactive
same,Potency,[3],inactive
same,Potency,[4],inactive
same,outcome,[6],inactive
same,Potency,[7],inactive
same,Potency,[8],inactive
same,Potency,[9],inactive
same,Potency,[10],inactive
same,Potency,[11],inactive
same,Potency,[12],inactive
same,Potency,[18],inactive
same,outcome,[13],inactive
